Each structure is given as a SMILES string.

For this test, the system named is HepG2. As to the kind of experiment: GSK_TCMDC: Percent inhibition of human HepG2 cell line. Test compounds present at 10uM. It counts as functional.
On to `Cc1nc(C)n(CC(=O)Nc2cccc(-c3cccc(-c4nc5cc(C(F)(F)F)ccc5[nH]4)c3)c2)n1`, for which the Inhibition (commonly the relative decrease from the control value, in per cent) stood at 62%.
As for `O=C(Nc1cccc(-c2csc(NC(=O)c3ccc4ccccc4c3)n2)c1)c1ccc2ccccc2c1`, the Inhibition is reported as 3%.
Take `CCc1ccc(C2CCN(CCCCNC(=O)c3ccc(NC(=O)c4ccc(Cl)cc4)cc3)CC2)c(OCC(=O)OC)c1`: the Inhibition is given as 32%.
On to `CC(C)c1ccc2oc(-c3ccc(NC(=O)c4ccc([N+](=O)[O-])o4)cc3)nc2c1`, for which the Inhibition was determined as 99%.
In the case of `CC(=O)Nc1nnc(SCc2c(C)cc(C(C)(C)C)cc2C)s1` it was 3%.

Values taken from ChEMBL document CHEMBL1157539, “Thousands of chemical starting points for antimalarial lead identification” (Nature, 2010).
